A short description of test [1]: qHTS assay for small molecule agonists of the p53 signaling pathway (AID 651631; calls by dose curve; further: nearly all actives have a fitted effect of over 15% in size; further: potency means the concentration at half of the fitted maximal effect). The procedure, abridged: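 Read-out is beta-lactamase FRET fluorescence measured 2 h after substrate addition at room temperature, in HCT-116 cells with a p53 response element-driven reporter exposed to compounds for 16 h at 37 °C.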
Test [2] is described as follows: qHTS assay for small molecules that induce genotoxicity in human embryonic kidney cells expressing luciferase-tagged ATAD5 (AID 651632). Further: nearly all actives have a fitted effect of over 15% in size. Further: potency means the concentration at half of the fitted maximal effect. The procedure, abridged:
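Increased luciferase signal from ATAD5-tagged reporter cells indicates DNA-damage-driven ATAD5 induction. HEK293T cells are treated for 16 hr at 37C before detection with Amplite.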

The nature of test [3]: qHTS assay for small molecule agonists of the p53 signaling pathway - cell viability (AID 651633; calls by dose curve; further: nearly all actives have a fitted effect of over 30% in size; further: potency means the concentration at half of the fitted maximal effect). A digest of the protocol:
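p53RE-bla cells were treated with compound for 16 hours at 37 C. Cytotoxicity was then measured as CellTiter-Glo luminescence after 30 min at room temperature.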

Test [4] can be described thus: qHTS assay for small molecules that induce genotoxicity in human embryonic kidney cells expressing luciferase-tagged ATAD5 - cell viability (AID 651634; calls by dose curve; further: nearly all actives have a fitted effect of over 25% in size; further: potency means the concentration at half of the fitted maximal effect). A digest of the protocol:
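Cytotoxicity counterscreen in HEK293T cells bearing an ATAD5-luciferase reporter: live-cell protease activity measured by CellTiter-Fluor fluorescence after 15.5 hr compound exposure.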

Test [5] can be described thus: qHTS assay for small molecule disruptors of the mitochondrial membrane potential - cell viability (AID 720634; calls by dose curve;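 further: human HepG2 liver cancer cells; series mostly up to about 83 µM; nearly all actives have a fitted effect of over 20% in size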). The procedure, abridged: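 After overnight attachment at 37 C, HepG2 cells received compound or DMSO vehicle for 1 hr. Viability is then taken from ATP-driven luminescence following a 30 min room-temperature CellTiter-Glo step.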
The nature of test [6]: qHTS assay to test for compound auto fluorescence at 590 nm (red) in HepG2 cells (AID 720674). The procedure, abridged: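 Fluorescence at 590 nm emission following 540 nm excitation was recorded from HepG2 wells one hour after compound transfer, with DMSO-only wells as vehicle and Rose Bengal sodium equivalency as the scale.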
Test [7] can be described thus: qHTS assay to test for compound auto fluorescence at 535 nm (green) in HepG2 cells (AID 720675).
Test [8] is described as follows: qHTS assay to test for compound auto fluorescence at 460 nm (blue) in HEK293 cells (AID 720678). The procedure, abridged: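 Measured: blue fluorescence (Ex 405/Em 460 nm) of compound-treated HEK293 cells, incubated overnight at 37C with 5% CO2 and scaled to triamterene equivalents.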
Test [9] can be described thus: qHTS assay to test for compound auto fluorescence at 590 nm (red) in HEK293 cells (AID 720679). A digest of the protocol:
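Using HEK293 cells at 2,000 per well, the screen added 23 nL of each compound after cell attachment and incubated overnight (37C, 5% CO2). The plate reader then captured red-label fluorescence, Ex/Em 540/590nm.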

Test [10] can be described thus: qHTS assay for small molecule disruptors of the mitochondrial membrane potential (AID 720635). The procedure, abridged: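 HepG2 cells exposed to compound 1 hr at 37C, then Mito-MPS dye 30 min. Ratio read of aggregate (540/590 nm) versus monomer (490/535 nm) fluorescence.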

20 molecules from PubChem BioAssay (Tox21) can be followed below.

Results filed as inconclusive are left out. The source made the active and inactive calls. Unless noted, the call rests on the fitted dose curve; in most records, active means well fitted curve in the direction sought with a large enough effect in the repeat runs; inconclusive means weak or mixed curves; inactive means no such curve, though single readings can be large; an effect the other way counts as inactive or inconclusive. Non-standard residues stand in square brackets, D forms with d. Residues, ends and D or L forms follow the SMILES beside them. pGlu = O=C1CC[C@@H](C(=O)O)N1

In the case of `OC[C@H]1O[C@@H](O[C@H]2[C@H](O)[C@@H](O)[C@H](O)O[C@@H]2CO)[C@H](O)[C@@H](O)[C@@H]1O`, the Potency entry in test [1], in test [2], in [3], in [4], in [5] and in test [6] was “inactive” throughout. For the same molecule, the Potency result in [7], in test [8] and in [9] was “inactive” in each case.

For `C/C=C1\NC(=O)[C@H]2CSSCC/C=C/[C@H](CC(=O)N[C@H](C(C)C)C(=O)N2)OC(=O)C(C(C)C)NC1=O` (stereo not given in full), the Potency is 7.5 µM (active) in test [1], 9.4 nM (active) in [2], 1.5 µM (active) in test [3] and 7.5 µM (active) in test [4]. Also, the Potency entry in [5], in test [6], in test [7], in test [8] and in test [9] was “inactive” each time.

With `O=C(O)c1cc(O)c2c(c1)[O][Bi][O]2`, the Potency entry in [1], in test [2], in [3], in test [4], in test [5] and in test [6] was “inactive” throughout. Also, the Potency result in [7], in test [8] and in test [9] was “inactive” in each case.

For the molecule `Cn1cc(NC(=O)c2cc(NC(=O)c3cc(NC=O)cn3C)cn2C)cc1C(=O)NCCC(=N)N`, the Potency result in test [1], in [2], in [3], in test [4], in test [5] and in test [6] was “inactive” in each case. Also, the Potency entry in test [7], in test [8] and in test [9] was “inactive” throughout.

`CC(=O)N[C@@H]1C(O[C@H]2O[C@H](C(=O)O)C(O)[C@H](O)[C@H]2O)[C@H](O)[C@@H](CO)O[C@H]1O[C@@H]1C(C(=O)O)O[C@@H](O[C@H]2[C@H](O)[C@@H](CO)OC(O)[C@@H]2NC(C)=O)[C@H](O)[C@H]1O` (stereo not given in full): the Potency result in test [1], in test [2], in test [3], in test [4], in test [5] and in test [6] was “inactive” throughout. The Potency result in test [7], in test [8] and in [9] was “inactive” each time.

Consider `CC[C@H](CC[C@@H](C)[C@H]1CC[C@H]2[C@@H]3CC=C4C[C@@H](O)CC[C@]4(C)[C@H]3CC[C@]12C)C(C)C`, for which the Potency result in [1], in [2], in test [3], in test [4], in test [5] and in test [6] was “inactive” each time. The Potency result in test [7], in [8] and in test [9] was “inactive” in each case.

As to `CC(O)CN(C)C` (stereo not given), the Potency result in test [1], in test [2], in [3], in [4], in test [5] and in test [6] was “inactive” throughout. The Potency entry in test [7], in test [8] and in test [9] was “inactive” each time.

`O=C(O)c1cccc(/C=C2/C[C@@H]3[C@@H](/C=C/[C@@H](O)C4CCCCC4)[C@H](O)C[C@@H]3O2)c1`: the Potency entry in [1], in test [2], in [3], in [4], in [5] and in [7] was “inactive” throughout. Besides, the Potency result in [8] and in [9] was “inactive” throughout.

On to `CCC(Cc1c(I)cc(I)c(O)c1I)C(=O)O` (stereo not given), for which the Potency result in test [1], in test [2], in test [3], in test [4], in test [5] and in [6] was “inactive” throughout. Also, the Potency entry in test [7], in [8] and in test [9] was “inactive” each time.

As for `O=S(=O)(O)CCCS(=O)(=O)O`, the Potency entry in test [1], in test [2], in test [3], in [4], in test [5] and in test [6] was “inactive” in each case. For the same molecule, the Potency result in test [7], in test [8] and in test [9] was “inactive” in each case.

Turning to `CC[C@H](C)[C@H](NC(=O)[C@H](Cc1ccccc1)NC(=O)[C@H](C)NC(=O)[C@H](CC(=O)O)NC(=O)[C@H](CCCCN)NC(=O)[C@H](CO)NC(=O)[C@@H]1CCCN1C(=O)[C@@H]1CCC(=O)N1)C(=O)NCC(=O)N[C@@H](CC(C)C)C(=O)N[C@@H](CCSC)C(N)=O` ([pGlu]PSKDAFIGLM-NH2), the Potency entry in test [1], in [2], in test [3], in [4], in [5] and in test [6] was “inactive” throughout. Further, the Potency result in test [7], in [8] and in test [9] was “inactive” each time.

As for `O=c1[nH]cnc2[nH]cc(CN3CCCCC3)c12`, the Potency entry in test [1], in test [2], in test [3], in [4], in test [5] and in test [6] was “inactive” throughout. The Potency entry in test [7], in test [8] and in test [9] was “inactive” in each case.

For the molecule `CCCC(=O)O[C@]1(C(=O)COC(C)=O)CC[C@H]2[C@@H]3C[C@H](F)C4=CC(=O)C=C[C@]4(C)[C@@]3(F)[C@@H](O)C[C@@]21C`, the Potency entry in test [1], in test [2], in [3], in test [4], in test [5] and in test [7] was “inactive” in each case. In addition, the Potency entry in test [8] and in [9] was “inactive” in each case.

As to `C=CCSSSCC=C`, in [1], the Potency was 9.44 µM (active). Moreover, the Potency result in [2], in test [3], in [4], in test [5], in test [6] and in test [7] was “inactive” each time. The Potency entry in [8] and in [9] was “inactive” each time.

As to `C[C@@H](O)[C@H]1C(=O)N2C(C(=O)[O-])=C(SC3Cn4cnc[n+]4C3)[C@H](C)[C@H]12` (stereo not given in full), the Potency result in test [1], in [2], in [3], in test [4], in [5] and in test [6] was “inactive” throughout. Moreover, the Potency result in test [7], in [8] and in [9] was “inactive” throughout.

`O=C(O[C@H]1CN2CCC1CC2)N1CCc2ccccc2[C@@H]1c1ccccc1`: the Potency result in test [1], in test [2], in test [3], in test [4], in test [5] and in [6] was “inactive” throughout. The Potency result in test [7], in [8] and in test [9] was “inactive” in each case.

Consider `COc1ccc(C(=O)Nc2ccccc2CCC2CCCCN2C)cc1` (stereo not given), for which the Potency entry in test [1], in test [2], in test [3], in test [4], in [10] and in test [6] was “inactive” throughout. In addition, the Potency entry in [7], in test [8] and in [9] was “inactive” in each case.

In the case of `C=CCNC1=C2C[C@@H](C)C[C@H](OC)[C@H](O)[C@@H](C)/C=C(\C)[C@H](OC(N)=O)[C@@H](OC)/C=C\C=C(/C)C(=O)NC(=CC1=O)C2=O`, the Potency in test [1] is 0.168 µM (active). Besides, the Potency result in test [2], in test [3], in test [5], in test [6], in test [7] and in [8] was “inactive” in each case. Moreover, the Potency entry in test [9] was “inactive”.

As for `NC[C@@H]1O[C@H](O[C@H]2[C@@H](O)[C@H](O[C@@H]3[C@@H](O)[C@H](N)C[C@H](N)[C@H]3O[C@H]3O[C@H](CO)[C@@H](O)[C@H](O)[C@H]3N)O[C@@H]2CO)[C@H](N)[C@@H](O)[C@@H]1O`, the Potency result in test [1], in test [2], in test [3], in [4], in test [10] and in [6] was “inactive” each time. In addition, the Potency entry in [7], in test [8] and in test [9] was “inactive” each time.

As to `CC1(S(=O)(=O)O)CC(=O)c2ccccc2C1=O` (stereo not given), the results for the Potency in test [1] and in test [3] were 21.1 µM (active) and 26.6 µM (active), respectively. In addition, the Potency entry in test [2], in [5], in test [6], in test [7] and in test [9] was “inactive” each time.
